Consider 3 molecules from PubChem BioAssay AID720519 (National Center for Advancing Translational Sciences (NCATS), 2013).

Inconclusive results are not listed. Entries that show only a call come without a potency. The source made the active and inactive calls. The call rests on the fitted dose curve; in most records, active means well fitted activation curve with a large enough effect; inconclusive means small, poorly fitted or top-dose-only effect; inactive means flat fitted curve, though single readings scatter.

A short description of the assay: qHTS for Inhibitors of Cell Surface uPA Generation: Confirmatory Assay for Cherry-picked Compounds. The settings on record: cell surface uPA activity generation, qHTS confirmation; series mostly up to 115 µM. Put shortly:
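RAW 264.7 cells at 4000/well, incubated overnight, then treated with compounds. After 24 h at 37 C, viability was read by ATPlite luminescence. An increase in signal indicates blocked uPA-dependent LF entry.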
As to `Cc1ccc(S(=O)(=O)NNC(=O)c2ccc(F)cc2)cc1`, the Potency result was “inactive”.

`O=C(C[n+]1ccccc1)Nc1ccccc1C(F)(F)F`: the Potency entry was “inactive”.

As for `C=CCn1c(=O)c(C(=O)NCCc2ccc(Cl)cc2)c(O)c2cc(OC)c(OC)cc21`, the Potency result was “inactive”.
